Test systems include SK-MEL-2 melanoma; EKVX NSCLC; SN12C renal; UO-31 renal; TK-10 renal; ACHN renal; CAKI-1 renal; A498 renal; CCRF-CEM leukemia; MOLT-4 leukemia; SR leukemia; RPMI-8226 leukemia; OVCAR-8 ovarian; OVCAR-5 ovarian; OVCAR-4 ovarian; SK-OV-3 ovarian; IGROV1 ovarian; OVCAR-3 ovarian; HS 578T breast; NCI/ADR-RES ovarian.
Experiment in all cases: NCI-60 one-dose screen, 48 h (100 = growth as untreated, 0 = no growth, -100 = all killed)
Holding throughout (details): 10 µM unless noted

About 83,000 compounds went through this panel and 20% of them were active in at least one assay; those are over-represented in the sample as a whole.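 In brief: 96-well plates, 48 h treatment, single concentration, percent growth endpoint.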 Unmarked numbers belong to inactive results. Active and inactive are the calls of the source. How the source made its calls: active means growth percent below 10; inactive means the rest.

On to `COc1ccc2c(c1)NC(=O)CN2c1nc(C)nc2ccccc12`, for which the growth was 23.5% with SK-MEL-2 melanoma; 30.1% in the experiment with EKVX NSCLC; 24.7% in the experiment on SN12C renal; 26.8% in the experiment with UO-31 renal; 14.8% with TK-10 renal; 26.9% in the experiment with ACHN renal. Further, the growth in the experiment on CAKI-1 renal is 29.3%; in the experiment with A498 renal it was -4.89% (active); in the experiment on CCRF-CEM leukemia it was 37.2%; in the experiment on MOLT-4 leukemia, 23.7%; in the experiment with SR leukemia, 18.8%; with RPMI-8226 leukemia it was 45.2%. For the same molecule, the growth with OVCAR-8 ovarian was 12.5%; in the experiment on OVCAR-5 ovarian, 51.5%; with OVCAR-4 ovarian, 45.5%; in the experiment on SK-OV-3 ovarian, 31.3%; in the experiment with IGROV1 ovarian, 18.8%; in the experiment on OVCAR-3 ovarian, -13.9% (active). Besides, the growth in the experiment on HS 578T breast was 40%; with NCI/ADR-RES ovarian, 14%.
`O=C(NCCc1c[nH]c2ccccc12)C1Cc2ccccc2CN1C(=O)c1ccco1` (centres undefined): the growth in the experiment with SK-MEL-2 melanoma was 69.5%; with EKVX NSCLC it was 102%; with SN12C renal, 111%; in the experiment with UO-31 renal, 53.5%; in the experiment on TK-10 renal, 110%; in the experiment with ACHN renal, 96.6%. Besides, the growth with CAKI-1 renal is 107%; with A498 renal, 107%; in the experiment with CCRF-CEM leukemia it was 81.2%; in the experiment on MOLT-4 leukemia, 77.1%; with SR leukemia, 65.5%; in the experiment with RPMI-8226 leukemia it was 87.3%. Besides, the growth in the experiment on OVCAR-8 ovarian was 100%; in the experiment with OVCAR-5 ovarian it was 125%; with OVCAR-4 ovarian, 96.9%; with SK-OV-3 ovarian it was 125%; in the experiment with IGROV1 ovarian it was 3.58% (active); in the experiment on OVCAR-3 ovarian it was 104%. Further, the values for the growth with HS 578T breast and in the experiment on NCI/ADR-RES ovarian were 118% and 128%, respectively.
For `O=S(=O)(NCCCNc1cc(-c2cn(-c3ccccc3)nc2-c2cccc(O)c2)ccn1)c1cccc2ccccc12`, the growth is 62.4% with SK-MEL-2 melanoma; 37.5% in the experiment with EKVX NSCLC; 51.4% with SN12C renal; 20.6% in the experiment on UO-31 renal; 66.3% in the experiment on TK-10 renal; 29.8% in the experiment with ACHN renal. The growth in the experiment on CAKI-1 renal is 28.7%; with A498 renal, 43.6%; in the experiment with CCRF-CEM leukemia, 26%; in the experiment on MOLT-4 leukemia it was 13.6%; in the experiment with SR leukemia it was 13.9%; with RPMI-8226 leukemia, 7.85% (active). In addition, the growth in the experiment with OVCAR-8 ovarian was 48.4%; in the experiment on OVCAR-5 ovarian it was 59.7%; in the experiment on OVCAR-4 ovarian, 45.2%; in the experiment on SK-OV-3 ovarian, 58.8%; in the experiment on IGROV1 ovarian, 51%; in the experiment on OVCAR-3 ovarian, 49.8%. For the same molecule, the growth with HS 578T breast is 15.6%; with NCI/ADR-RES ovarian, 39.9%.
With `COc1ccc(C2NC3=C(CCCC3)C(C#N)(C#N)C2(C#N)C#N)cc1` (centres undefined), the growth is 98.8% with SK-MEL-2 melanoma; 88.2% in the experiment on EKVX NSCLC; 88.7% with SN12C renal; 75.7% in the experiment with UO-31 renal; 79.7% in the experiment on TK-10 renal; 37.1% in the experiment with ACHN renal. Also, the growth is 78% in the experiment on CAKI-1 renal; 111% in the experiment on A498 renal; 7.38% (active) in the experiment on CCRF-CEM leukemia; 9.29% (active) with MOLT-4 leukemia; 1.12% (active) in the experiment with SR leukemia; 79.9% with RPMI-8226 leukemia. In addition, the growth with OVCAR-8 ovarian was 104%; in the experiment with OVCAR-5 ovarian, 97.1%; with OVCAR-4 ovarian, 98.1%; in the experiment on SK-OV-3 ovarian it was 99.5%; in the experiment with OVCAR-3 ovarian, 43%; with HS 578T breast it was 98%. Further, the growth in the experiment on NCI/ADR-RES ovarian is 101%.
With `CCCCC[C@@H]1Cc2cc(O)c(C(=O)O)c3c2[C@H](C[C@@]2(CCCO2)O3)O1`, the growth with SK-MEL-2 melanoma is 67.4%; in the experiment on EKVX NSCLC it was 108%; with SN12C renal, 104%; in the experiment on UO-31 renal it was 44.7%; in the experiment on TK-10 renal it was 129%; in the experiment with ACHN renal, 108%. In addition, the growth is 102% with CAKI-1 renal; 133% in the experiment on A498 renal; 94.5% in the experiment on CCRF-CEM leukemia; 62.6% in the experiment on MOLT-4 leukemia; 64.4% in the experiment on SR leukemia; 98.7% in the experiment on RPMI-8226 leukemia. The growth in the experiment on OVCAR-8 ovarian is 101%; with OVCAR-5 ovarian it was 104%; in the experiment with OVCAR-4 ovarian, 94.2%; in the experiment on SK-OV-3 ovarian, 113%; in the experiment on IGROV1 ovarian, -4.39% (active); in the experiment on OVCAR-3 ovarian it was 107%. The growth in the experiment with HS 578T breast is 122%; in the experiment with NCI/ADR-RES ovarian, 96.1%.
`CCN(CC)CCCNc1nc(C)cc(Nc2ccc3nc(C)cc(N)c3c2)n1`: the growth with SK-MEL-2 melanoma is 36.1%; with EKVX NSCLC it was 96.2%; with SN12C renal, 94.7%; in the experiment on UO-31 renal, 89.7%; with TK-10 renal, 88%; in the experiment on ACHN renal, 101%. Further, the growth is 95.6% in the experiment with CAKI-1 renal; 125% in the experiment with A498 renal; 99.4% with CCRF-CEM leukemia; 112% in the experiment on MOLT-4 leukemia; 110% with SR leukemia; 102% with RPMI-8226 leukemia. The growth in the experiment with OVCAR-8 ovarian is 106%; in the experiment on OVCAR-4 ovarian it was 116%; in the experiment on SK-OV-3 ovarian it was 89.9%; in the experiment with IGROV1 ovarian, 97.8%; in the experiment on OVCAR-3 ovarian it was 106%; with HS 578T breast, 109%. For the same molecule, the growth with NCI/ADR-RES ovarian was 101%.
For `Cc1oc2ncnc(Nc3ccccc3)c2c1C(=O)NCCO`, the growth is 113% in the experiment on SK-MEL-2 melanoma; 97.6% in the experiment on EKVX NSCLC; 93.2% in the experiment with SN12C renal; 87.7% with UO-31 renal; 122% in the experiment on TK-10 renal; 91.8% in the experiment on ACHN renal. Moreover, the growth is 90.8% in the experiment with CAKI-1 renal; 78.2% with A498 renal; 97.4% with CCRF-CEM leukemia; -0.282% (active) in the experiment with MOLT-4 leukemia; 52.2% in the experiment with SR leukemia; 94.8% in the experiment with RPMI-8226 leukemia. Moreover, the growth is 113% with OVCAR-8 ovarian; 103% in the experiment on OVCAR-4 ovarian; 100% with SK-OV-3 ovarian; 102% with OVCAR-3 ovarian; 90.5% in the experiment on HS 578T breast; 102% in the experiment on NCI/ADR-RES ovarian.
For `CC1(C)OC2COC3(C(=O)O)OC(C)(C)OC3C2O1` (centres undefined), the growth is 93.1% in the experiment with SK-MEL-2 melanoma; 97% with EKVX NSCLC; 91.4% in the experiment with SN12C renal; 92.3% in the experiment on UO-31 renal; 94.7% in the experiment on TK-10 renal; 94.4% in the experiment on ACHN renal. Besides, the growth in the experiment on CAKI-1 renal is 103%; in the experiment with A498 renal, 91.7%; in the experiment with CCRF-CEM leukemia, 128%; in the experiment with MOLT-4 leukemia it was 104%; in the experiment with SR leukemia, 121%; in the experiment with RPMI-8226 leukemia, 109%. Besides, the growth in the experiment on OVCAR-5 ovarian is 90.1%; in the experiment with SK-OV-3 ovarian, 103%; with IGROV1 ovarian it was 109%; in the experiment with OVCAR-3 ovarian, 108%; in the experiment with HS 578T breast, 101%; with NCI/ADR-RES ovarian, 101%.

For the origin of these results see PubChem BioAssay (NCI).
